Values without a mark were called inactive. Activity calls are given as the source filed them. The call rests on the fitted dose curve; in most records, active means well fitted curve in the direction sought with a large enough effect; inactive means no such curve, though single readings can be large or run the other way.

For the assay, the target named is Alpha-galactosidase (Coffea arabica) (UniProt Q42656). Briefly: Counterscreen for Glucocerebrosidase Inhibitors: qHTS Assay for Coffee Bean alpha-Galactosidase at pH 5.9 (AID 998).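 Further: plate controls were uninhibited enzyme for no effect and no-enzyme basal signal for full effect.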 The settings on record: coffee bean alpha-galactosidase enzyme assay; series mostly up to 76.9 µM; activity, negative = inhibition: at the top concentration. An excerpt: NIH Chemical Genomics Center [NCGC]
Sequence of Alpha-galactosidase (Coffea arabica) (Q42656 whole entry, looked up): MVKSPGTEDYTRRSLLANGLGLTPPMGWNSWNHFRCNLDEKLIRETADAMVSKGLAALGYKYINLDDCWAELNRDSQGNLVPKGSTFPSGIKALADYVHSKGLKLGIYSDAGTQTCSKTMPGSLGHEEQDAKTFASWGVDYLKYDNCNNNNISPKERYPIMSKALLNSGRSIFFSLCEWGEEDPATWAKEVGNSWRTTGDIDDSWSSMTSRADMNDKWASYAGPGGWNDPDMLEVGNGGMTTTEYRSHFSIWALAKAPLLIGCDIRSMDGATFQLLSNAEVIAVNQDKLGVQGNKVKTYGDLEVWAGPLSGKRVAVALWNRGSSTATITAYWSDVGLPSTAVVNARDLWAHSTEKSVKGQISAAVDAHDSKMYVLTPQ
NIH Molecular Libraries Screening Centers Network [MLSCN]
PI Name: Zheng, Wei [NIH]
Alpha-galactosidase is a homodimeric glycoprotein that hydrolyzes the terminal alpha-galactosyl moieties from glycolipids and glycoproteins. Deficiency of this enzyme results in Fabry Disease with progressive accumulation of globotriaosylceramide and other glycosphingolipids in vascular endothelial cells that causes renal failure, myocardial infarction and stroke, and premature death in patients. It has reported that the improper folding and trafficking of alpha-galactosidase resulted from the genetic mutations may account for a significant numbers of Fabry patients. […] We optimized this coffee bean alpha-galactosidase assay in 1536-well plate format as a counter-screen assay for identifying the selective small molecule inhibitors of other lysosomal enzymes.
NCGC Assay Protocol Summary:
This is a fluorogenic enzyme assay with 4-Methylumbelliferyl alpha-D-galactopyranoside as the substrate and green coffee bean […] (from Sigma-Aldrich) as the enzyme preparation. Upon the hydrolysis of this fluorogenic substrate, the resulting product, […]. 4-Methyllumbelliferone, can be excited at 365 nm and emits at 440 nm which can be detected by a standard fluorescence plate reader. Data were normalized to the controls for basal activity (without enzyme) and 100% activity (with enzyme). In the AC50 values were determined from concentration-response data modeled with the standard Hill equation.
Assay buffer: 50 mM citric acid, 0.005% Tween-20, pH 5.9. (pH 5.9 is an optimal condition for this enzyme assay.)
1536-well assay protocol for the coffee bean alpha-galactosidase:
(1) Add 2 ul/well of enzyme (2 nM final)
(2) Add 23 nL compounds in DMSO solution. The final titration was 0.7 nM to 77 uM.
(3) Add 1 ul of substrate (80 uM final)
(4) Incubate at room temperature for 20 min.
(5) Add 2 ul stop solution (1M NaOH and 1M Glycine mixture, pH 10)
(6) Detect the assay plate in a ViewLux plate reader (PerkinElmer) with Ex=365 nm and Em=440nm.
Keywords: Alpha-galactosidase, Fabry Disease, pharmacological chaperone, chaperone therapy, high throughput screening, alpha-galactosidase inhibitor, MLSMR, MLSCN, NIH Roadmap, qHTS and NCGC
In general terms: The purpose of a counterscreen is to sort out artefacts and off-target activity.
With `Fc1ccc(C(OCCN2CCN(CCCc3ccccc3)CC2)c2ccc(F)cc2)cc1`, the “activity, negative = inhibition” value is -6.76%.
`N[C@@H]1CONC1=O`: the compound was called inactive.
Consider `O=C(C1CCCCC1)N1CC(=O)N2CCc3ccccc3C2C1` (stereo not given), for which the “activity, negative = inhibition” value was 0.743%.
On the same count and under the same terms, as for `CN1CCN(C2=Nc3ccccc3Oc3ccc(Cl)cc32)CC1`, the figure is -3.13%.
The same measure, in the same setting: under `CC[N+](C)(C)c1cccc(O)c1` stands -1.94%; under `CCOC(=O)N1CCC(=C2c3ccc(Cl)cc3CCc3cccnc32)CC1`, -1.36%; under `NC(=O)NO`, 2.38%.
Same read-out and setting: under `NNc1nncc2ccccc12` stands 4.09%.
Turning to `Nc1nc2c(ncn2COCCO)c(=O)[nH]1`, the “activity, negative = inhibition” value was 1.73%.
Same read-out and setting: under `Cc1cn([C@H]2C=C[C@@H](CO)O2)c(=O)[nH]c1=O` stands 2.02%; under `C[C@](N)(Cc1ccc(O)c(O)c1)C(=O)O`, -0.582%.
Same read-out and setting: as for `CC(C)C(=O)Nc1ccc([N+](=O)[O-])c(C(F)(F)F)c1`, the figure is 0.672%; as for `Cc1ccc(S(=O)(=O)NC(=O)NN2CCCCCC2)cc1`, -1.21%; as for `Fc1ccc([C@@H]2CCNC[C@H]2COc2ccc3c(c2)OCO3)cc1`, -3.4%.
The same measure, in the same setting: as for `O=NN(CCCl)C(=O)NCCCl`, the figure is 3.94%; as for `Nc1ccncc1`, -1.71%; as for `O=c1n(CCCN2CCN(c3cccc(Cl)c3)CC2)nc2ccccn12`, 0.844%.
As for `CNCCCC1c2ccccc2C=Cc2ccccc21`, the “activity, negative = inhibition” value is -2.52%.
Same read-out and setting: under `NC12CC3CC(CC(C3)C1)C2` stands 2.06%.
In the case of `Clc1cccc(N2CCNCC2)c1`, the “activity, negative = inhibition” value is -1.94%.
For `CCCCc1oc2ccccc2c1C(=O)c1cc(I)c(OCCN(CC)CC)c(I)c1`, the “activity, negative = inhibition” value is -6.82%.
Consider `CCN(CC)C(=S)SSC(=S)N(CC)CC`, for which the “activity, negative = inhibition” value was -1.92%.
Same read-out and setting: under `NCC1(CC(=O)O)CCCCC1` stands -1.76%; under `Nc1ncn([C@@H]2O[C@H](CO)[C@@H](O)[C@H]2O)c(=O)n1`, -2.25%; under `CC(=O)[C@H]1CC[C@H]2[C@@H]3CC[C@H]4C[C@H](O)CC[C@]4(C)[C@H]3C(=O)C[C@]12C`, 1.16%.
Still for that read-out and setting: under `Cc1cnc(C(=O)NCCc2ccc(S(=O)(=O)NC(=O)NC3CCCCC3)cc2)cn1` stands 2.11%; under `Cn1ccc2cc3c(cc21)CCN3C(=O)Nc1cccnc1`, -2.52%; under `Cc1[nH]c(=O)c(C#N)cc1-c1ccncc1`, 3.68%.
Turning to `CC(=O)CCCCn1c(=O)c2c(ncn2C)n(C)c1=O`, the “activity, negative = inhibition” value is 1.26%.
The same measure, in the same setting: as for `OCCN1CCN(CCCN2c3ccccc3Sc3ccc(Cl)cc32)CC1`, the figure is 0.319%; as for `COC(=O)Nc1nc2ccc(C(=O)c3cccs3)cc2[nH]1`, -3.96%; as for `O=c1[nH]c2ccccc2n1CCCN1CCC(n2c(=O)[nH]c3cc(Cl)ccc32)CC1`, 1.03%.
On the same count and under the same terms, as for `CC[N+](CC)(CC)CC`, the figure is 2.92%; as for `CN1C[C@H](CNC(=O)OCc2ccccc2)C[C@@H]2c3cccc4c3c(cn4C)C[C@H]21`, -3%; as for `CC1(C)NC(=O)N(c2ccc([N+](=O)[O-])c(C(F)(F)F)c2)C1=O`, -0.355%.
As for `O=C1CCc2cc(OCCCCc3nnnn3C3CCCCC3)ccc2N1`, the “activity, negative = inhibition” value is -0.37%.
In the case of `CCCN1CCC[C@@H]2Cc3[nH]ncc3C[C@H]21`, the result was inactive.
As to `NC(=O)OCC(COC(N)=O)c1ccccc1`, the “activity, negative = inhibition” value was 1.61%.
The same measure, in the same setting: as for `CN1CCC[C@@H]1CCO[C@](C)(c1ccccc1)c1ccc(Cl)cc1`, the figure is -5.35%.
Still for that read-out and setting: under `CNCC(O)c1ccc(O)cc1` (stereo not given) stands 0.908%.

For the origin of these results see PubChem BioAssay (NCATS).
